The text below walks through data of PubChem BioAssay.

SMILES strings stand for the structures. Calls of active or inactive are those of the source.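 How the source made its calls, unless noted: active means inhibition at or above 50% at 10 µM; inactive means inhibition below 50%.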

The nature of test [1]: inhibitors of TNFa-induced NFkB p65 translocation, primary screen, imaging, HUVEC, MLSMR starter and 10KST1 sets (AID 438;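 active means inhibition above 20% together with a positive visual image hit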;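 further: compound added about 3h40 before a 20 min TNFalpha stimulation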;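 on inhibition: signal is the nuclear over cytoplasmic p65 intensity ratio per well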). The note with it: HUVEC TNFa-induced p65 nuclear translocation; cell count: measured here: nuclei count (cytotoxicity indicator), at 2.08 µM unless noted; inhibition: at 2 µM, stronger effect = higher value unless noted.
A short description of test [2]: inhibitors of mutant huntingtin aggregation, primary screen, imaging, exon1htt(103Q)mCFP cells, high-content imaging (AID 483;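 active means visual image review flags a hit and inhibition of aggregation exceeds 20%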;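 further: compound exposure lasted 3 days before fixation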;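 on nuclei count: percent of the per-plate median nuclei count of sample wells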). The note with it: exon1htt(103Q)mCFP cell line, aggregate imaging, at 2 µM; inhibition of aggregation: stronger effect = higher value; nuclei count: measured here: cell count, toxicity.
Test [3] in a line: inhibitors of E-selectin induction by TNFa, primary screen, imaging, HUVEC, immunofluorescence, MLSMR starter and 10KST1 sets (AID 487;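 active means visually confirmed hit in the image check and inhibition above 20%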;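 on inhibition: signal is fraction of cell area covered by stained E-selectin grains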;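 on nuclei count: 100% = median nuclei count of all wells on the same plate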). The note with it: HUVEC TNFalpha-induced E-selectin immunofluorescence imaging, at 2 µM; inhibition: stronger effect = higher value; nuclei count: measured here: cell number, toxicity.
The target in test [4] is Voltage-gated potassium channel subunit beta-2 (Rattus norvegicus) (UniProt P62483). Put plainly: KvBeta enzyme negative modulators, primary screen, biochemical, NADPH fluorescence (AID 622;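 active means fluorescence slope higher than the sample average by over 3 SD, cut at about -0.22 in these data, passing the limit was not always enough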;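 further: slope of raw intensity against log time taken from 70 to 1610 s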). The note with it: recombinant KvBeta, 4-cyanobenzaldehyde reduction, at 10 µM, stronger effect = higher value.
The target is the same in test [5]. As to the kind of experiment: KvBeta positive modulators, primary screen, biochemical, NADPH fluorescence (AID 623;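 active means NADPH fluorescence slope more negative than the mean of all samples by about 3 SD, 99.7% confidence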;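 further: fluorescence intensity change per second fitted from 20 to 320 s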). Particulars: Recombinant KvBeta, NADPH fluorescence decrease slope, 10 min; at 10 µM; stronger effect = lower value.
In test [6] the target is Alpha-2C adrenergic receptor (Homo sapiens) (UniProt P18825). Put plainly: modulators of alpha2C/GIRK thallium flux, primary screen, cell-based, HEK293 alpha2C/GIRK1/2 (AID 624;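 active means fluorescence slope after compound addition differing from the mean of all screened samples at 99.7% confidence, in either direction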;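 further: slope of fluorescence ratio to pre-addition baseline per second over 15 to 24 s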). The note with it: thallium flux BTC fluorescence, at 10 µM, actives lie on both sides.
A short description of test [7]: inhibitors of Sendai virus-induced IRF3 signaling, primary screen, TLR/RLR signaling modifier project, cell-based, Sendai virus stimulus, luciferase, 10K MLSCN set (AID 602276).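 Further: firefly luciferase from ISG56 promoter only with Renilla not read in this screen; 0% = Sendai virus plus DMSO and 100% = medium plus DMSO without virus.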 The note with it: HEK293 RL24 IRF3 luciferase reporter, at 10 µM, stronger effect = higher value.
The nature of test [8]: inhibitors of poly I:C-induced TLR3 signaling, primary screen, cell-based, poly I:C stimulus, luciferase, 10K MLSCN set (AID 602277;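 active means inhibition of the reporter signal at or above 50%; inactive means inhibition below 50%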). Particulars: HEK293-TLR3 RL24 IRF3 luciferase reporter, at 10 µM, stronger effect = higher value. (In general: Reporter assays use an easily measured gene product as a stand-in for the process of interest.)

Sequence of Voltage-gated potassium channel subunit beta-2 (Rattus norvegicus) (P62483 whole entry, looked up): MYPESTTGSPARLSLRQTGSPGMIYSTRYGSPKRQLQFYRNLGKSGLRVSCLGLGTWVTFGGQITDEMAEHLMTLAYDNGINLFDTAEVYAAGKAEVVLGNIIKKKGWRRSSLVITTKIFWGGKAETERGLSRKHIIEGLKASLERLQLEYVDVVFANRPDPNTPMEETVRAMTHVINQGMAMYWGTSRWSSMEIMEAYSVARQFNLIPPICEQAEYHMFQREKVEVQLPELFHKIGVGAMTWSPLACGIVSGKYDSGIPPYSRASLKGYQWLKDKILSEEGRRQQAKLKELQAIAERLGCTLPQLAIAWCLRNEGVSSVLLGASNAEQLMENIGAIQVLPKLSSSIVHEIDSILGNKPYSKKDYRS
Sequence of Alpha-2C adrenergic receptor (Homo sapiens) (P18825 whole entry, looked up): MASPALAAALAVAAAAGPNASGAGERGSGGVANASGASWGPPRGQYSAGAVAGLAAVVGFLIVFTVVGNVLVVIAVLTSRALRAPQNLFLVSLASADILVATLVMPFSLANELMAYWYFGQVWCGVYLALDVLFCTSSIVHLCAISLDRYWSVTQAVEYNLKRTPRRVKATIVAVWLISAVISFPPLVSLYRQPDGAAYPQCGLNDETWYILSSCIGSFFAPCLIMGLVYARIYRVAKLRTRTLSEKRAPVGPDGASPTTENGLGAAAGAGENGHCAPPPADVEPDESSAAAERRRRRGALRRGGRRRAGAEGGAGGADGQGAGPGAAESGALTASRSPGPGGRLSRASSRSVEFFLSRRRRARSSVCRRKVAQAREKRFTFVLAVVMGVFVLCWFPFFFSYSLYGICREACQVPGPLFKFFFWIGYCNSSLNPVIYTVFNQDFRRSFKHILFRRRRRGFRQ

`Cc1cccc(N2CCc3c2nc2ccccc2c3N)c1` had a cell count in test [1] of 731. Further, the inhibition (commonly the drop in the measured response relative to a control, in per cent) in test [1] is -6.5% (inactive); in test [3] it was -54.5% (inactive); in test [7] it was 15.5% (inactive); in test [8], 31.6% (inactive). Further, the inhibition of aggregation in test [2] is -7.8% (inactive). Also, the nuclei count in test [2] is 98%; in test [3], 112%. The fluorescence slope in test [4] was -0.113 (active). The NADPH fluorescence slope in test [5] is -9.7e-06 (inactive). The slope in test [6] was 0.00452 (inactive).
The compound `CCCCn1c(C)c(C(=O)OCC)c2c(CN3CCOCC3)c(O)ccc21` showed a cell count in test [1] of 702. Also, the inhibition in test [1] was 0.6% (inactive); in test [3], -44.3% (inactive); in test [7] it was 11.9% (inactive); in test [8], 19.2% (inactive). Moreover, in test [2], the inhibition of aggregation was -0.7% (inactive). Further, the nuclei count in test [2] is 82.8%; in test [3], 100%. Besides, the fluorescence slope in test [4] was -0.373 (inactive). Also, the NADPH fluorescence slope in test [5] was -2.7e-05 (inactive). For the same compound, the slope in test [6] was 0.00475 (inactive).
`O=C1CC(N2CCC(n3c(=O)[nH]c4ccccc43)CC2)C(=O)N1c1ccc(F)cc1` (stereo not given) returned a cell count in test [1] of 366. The inhibition in test [1] is 3.6% (inactive); in test [3], -52.5% (inactive); in test [7], 6.41% (inactive); in test [8] it was 18.8% (inactive). Moreover, the inhibition of aggregation in test [2] was 6.3% (inactive). The nuclei count in test [2] was 90.7%; in test [3], 93.7%. Also, the fluorescence slope in test [4] was -0.315 (inactive). The NADPH fluorescence slope in test [5] is 1.5e-05 (inactive). Besides, the slope in test [6] is 0.0029 (inactive).
Take `CCOc1ccc(-n2c(O)c(C=NCCN(CC)CC)c(=O)[nH]c2=O)cc1`: the cell count in test [1] is 411. Moreover, the inhibition in test [1] is -1.5% (inactive); in test [3] it was -87.3% (inactive); in test [7], 0.257% (inactive); in test [8], 1.28% (inactive). Also, the inhibition of aggregation in test [2] is -1.7% (inactive). For the same compound, the figures for the nuclei count in test [2] and in test [3] were 89.3% and 125%, respectively. Further, in test [4], the fluorescence slope is -0.553 (inactive). Moreover, the NADPH fluorescence slope in test [5] is 1.2e-05 (inactive). In addition, the slope in test [6] was 0.00486 (inactive).
As for `Cc1ccc(C2SCC(=O)Nc3c2c(=O)[nH]n3C2CCOC(C)(C)C2)cc1` (stereo not given), the cell count in test [1] is 378. For the same compound, the inhibition was -0.6% (inactive) in test [1], -20.4% (inactive) in test [3], 18% (inactive) in test [7] and 29.8% (inactive) in test [8]. Further, in test [2], the inhibition of aggregation is -18.2% (inactive). Moreover, the nuclei count came out at 128% in test [2] and 111% in test [3]. For the same compound, the fluorescence slope in test [4] is -0.37 (inactive). In test [5], the NADPH fluorescence slope is -3.9e-05 (inactive). In addition, the slope in test [6] is 0.00325 (inactive).
In the case of `Cc1ccc(C(=O)C2CN3CCC2CC3)cc1` (stereo not given), the cell count in test [1] came out at 882. Further, the inhibition is -7.3% (inactive) in test [1], -84.2% (inactive) in test [3], 11.9% (inactive) in test [7] and 43.4% (inactive) in test [8]. In test [2], the inhibition of aggregation is -13.1% (inactive). The nuclei count in test [2] amounted to 103%; in test [3], 111%. Moreover, the fluorescence slope in test [4] was -0.441 (inactive). Also, the NADPH fluorescence slope in test [5] is -2.3e-05 (inactive). Moreover, the slope in test [6] was 0.00351 (inactive).
`CCN1CCN(Cc2cc(Br)cc(OC)c2O)CC1` yielded a cell count in test [1] of 579. The inhibition in test [1] is 3.6% (inactive); in test [3] it was -82.5% (inactive); in test [7], -7.48% (inactive); in test [8] it was 5.42% (inactive). Besides, the inhibition of aggregation in test [2] was 20.4% (inactive). Besides, the figures for the nuclei count in test [2] and in test [3] were 99.4% and 123%, respectively. Further, in test [4], the fluorescence slope was -0.441 (inactive). In addition, the NADPH fluorescence slope in test [5] was -4e-05 (inactive). In addition, in test [6], the slope was 0.00663 (inactive).
On to `CCOc1cccc(N2C(=O)CC(=O)NC2=O)c1`, for which, in test [1], the cell count turned out to be 351. Besides, the inhibition in test [1] was -3.3% (inactive); in test [3] it was -63.8% (inactive); in test [7] it was 2.1% (inactive); in test [8] it was 3.82% (inactive). The inhibition of aggregation in test [2] was -8.7% (inactive). Further, the nuclei count was determined as 109% in test [2] and 107% in test [3]. For the same compound, in test [4], the fluorescence slope was -0.524 (inactive). Besides, in test [5], the NADPH fluorescence slope was -1.6e-06 (inactive). The slope in test [6] is 0.00568 (inactive).
Turning to `Cc1ccc2nc(N3CCN(C)CC3)[nH]c2c1`, in test [1], the cell count is 369. Besides, the inhibition is -15.9% (inactive) in test [1], 5.8% (inactive) in test [3], -66.5% (inactive) in test [7] and -98.1% (inactive) in test [8]. For the same compound, in test [2], the inhibition of aggregation was 5.5% (inactive). For the same compound, the nuclei count in test [2] is 87.6%; in test [3], 97.7%. The fluorescence slope in test [4] is -0.506 (inactive). Moreover, in test [5], the NADPH fluorescence slope is 4.2e-05 (inactive). In test [6], the slope was 0.00535 (inactive).
As to `CCCCNC(=O)c1c(N)n(CCCOC)c2nc3ccccc3nc12`, the cell count in test [1] was 447. Moreover, the inhibition in test [1] was 14.6% (inactive); in test [3], 0.8% (inactive); in test [7], -5.16% (inactive); in test [8], -28.3% (inactive). The inhibition of aggregation in test [2] was 16.7% (inactive). Also, the nuclei count in test [2] turned out to be 95%; in test [3], 111%. For the same compound, the fluorescence slope in test [4] was -0.245 (inactive). Moreover, the NADPH fluorescence slope in test [5] was -2.4e-06 (inactive). Further, the slope in test [6] was 0.00654 (inactive).
In the case of `CCC(C(=O)N1CCC2(CC1)OCCO2)c1ccccc1` (stereo not given), in test [1], the cell count was 391. Besides, the inhibition in test [1] was 8.2% (inactive); in test [3], -81.6% (inactive); in test [7] it was 14.2% (inactive); in test [8] it was 7.25% (inactive). Also, the inhibition of aggregation in test [2] is 18.1% (inactive). The nuclei count in test [2] was 111%; in test [3], 99.5%. Moreover, the fluorescence slope in test [4] is -0.381 (inactive). Further, the NADPH fluorescence slope in test [5] is -2.6e-05 (inactive). Also, in test [6], the slope is 0.00492 (inactive).
In the case of `O=C(c1cccs1)C1CN2CCC1CC2` (stereo not given), in test [1], the cell count worked out at 582. In addition, the inhibition in test [1] was -15.9% (inactive); in test [3] it was 7.9% (inactive); in test [7] it was -7.76% (inactive); in test [8], 20.7% (inactive). The inhibition of aggregation in test [2] is 1.5% (inactive). Besides, the nuclei count in test [2] was 75.5%; in test [3] it was 110%. In addition, in test [4], the fluorescence slope was -0.485 (inactive). In addition, in test [5], the NADPH fluorescence slope is 3e-05 (inactive). In addition, the slope in test [6] is 0.00316 (inactive).
Consider `COc1ccc(CN2CCN(c3ccccc3F)CC2)c(OC)c1`, for which, in test [1], the cell count is 420. Besides, the inhibition in test [1] was 7.1% (inactive); in test [3] it was -39% (inactive); in test [7], 4.18% (inactive); in test [8] it was 24.2% (inactive). In addition, the inhibition of aggregation in test [2] was -8.1% (inactive). In addition, the nuclei count was 109% in test [2] and 125% in test [3]. Further, the fluorescence slope in test [4] is -0.38 (inactive). Moreover, the NADPH fluorescence slope in test [5] was 4.4e-05 (inactive). The slope in test [6] was 0.00736 (inactive).
The compound `CCOP(=S)(OCC)c1ccc(N(C)C)cc1` showed a cell count in test [1] of 670. In addition, the inhibition in test [1] is -1% (inactive); in test [3] it was -113% (inactive); in test [7] it was -17.4% (inactive); in test [8], -4.41% (inactive). Besides, the inhibition of aggregation in test [2] was 18.4% (inactive). For the same compound, the nuclei count in test [2] was found to be 68.7%; in test [3], 117%. Also, in test [4], the fluorescence slope is -0.572 (inactive). Also, the NADPH fluorescence slope in test [5] was 3.8e-05 (inactive). The slope in test [6] was 0.00443 (inactive).
In test [1], `O=C1OCCC1NC1=NCCC1` (stereo not given) came in with a cell count of 571. The inhibition was -9.6% (inactive) in test [1], -16.4% (inactive) in test [3], -0.849% (inactive) in test [7] and 13.5% (inactive) in test [8]. Also, in test [2], the inhibition of aggregation was -1.8% (inactive). For the same compound, the nuclei count in test [2] came out at 106%; in test [3], 101%. For the same compound, the fluorescence slope in test [4] is -0.45 (inactive). Besides, the NADPH fluorescence slope in test [5] is -5e-05 (inactive). The slope in test [6] is 0.00554 (inactive).
